Measurements published in PubChem BioAssay.
Activity calls are given as the source filed them. Unless noted, how the calls were made is not given here.

What was measured:
[1] = tested on: XIP peptide (Xip251-270) binding; test: small-molecule binders of XIP peptide, primary screen, biochemical, small-molecule microarray, fluorescence 635/667 nm, 0.1 µg/mL protein (AID 1182); settings: fluorescent protein binding, 635 nm, higher = more signal, called active from +8 up or from −8 down
XIP peptide (Xip251-270) = test: small-molecule binders of XIP peptide, primary screen, biochemical, small-molecule microarray, fluorescence 635/667 nm, 0.5 µg/mL protein (AID 1183); settings: small-molecule microarray binding, fluorescence 635 nm; higher = more signal
[2] = Plasmodium falciparum growth inhibition, primary screen, strain 3D7, DAPI fluorescence, 100 nL (AID 1184);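 further: parasites grown inside human red blood cells in medium with human serum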; settings: P. falciparum 3D7 growth, 3 d, higher = more signal
[3] = target: Homeobox protein Hox-A13 (Mus musculus) (UniProt Q62424); test: inhibitors of HoxA13-DNA binding, primary screen, biochemical, fluorescence polarization, labeled oligonucleotide (AID 1185); settings: 15 min, higher = more signal, called active from +8 up or from −8 down
Sequence of Homeobox protein Hox-A13 (Mus musculus) (Q62424 whole entry, looked up): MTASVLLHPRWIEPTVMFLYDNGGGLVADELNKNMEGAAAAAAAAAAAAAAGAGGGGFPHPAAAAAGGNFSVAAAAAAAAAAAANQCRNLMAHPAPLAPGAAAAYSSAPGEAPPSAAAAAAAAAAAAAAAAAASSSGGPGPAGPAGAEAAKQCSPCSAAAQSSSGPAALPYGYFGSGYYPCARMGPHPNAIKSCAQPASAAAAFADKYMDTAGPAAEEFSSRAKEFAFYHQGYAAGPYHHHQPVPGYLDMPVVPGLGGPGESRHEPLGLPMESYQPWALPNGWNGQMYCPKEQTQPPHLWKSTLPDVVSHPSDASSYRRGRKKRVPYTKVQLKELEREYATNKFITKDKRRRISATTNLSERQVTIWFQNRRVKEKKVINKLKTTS

[4] = inhibitors of hydroxyurea-induced Chk1 phosphorylation, primary screen, imaging, HeLa, phospho-Chk1 antibody, percent positive cells (AID 1186); settings: hydroxyurea-induced phospho-Chk1 immunofluorescence imaging, higher = more signal
[5] = inhibitors of hydroxyurea-induced Chk1 phosphorylation, primary screen, imaging, HeLa, phospho-Chk1 nuclear intensity (AID 1187); settings: hydroxyurea-induced phospho-Chk1 immunofluorescence imaging, higher = more signal

Row | Compound | composite z-score [1] | composite z-score (XIP peptide (Xip251-270)) | z-score [2] | z-score [3] | z-score [4] | z-score [5]
1 | COCCCNC(=O)[C@]1(Cc2ccccc2)N=C(c2ccc(OCCCO)cc2)O[C@@H]1c1ccccc1 | 2.03 (inactive) | 0.825 | -2.17 | -4.76 (inactive) | -0.117 (inactive) | -0.0405 (inactive)
2 | C=CCNC(=O)[C@H]1[C@@H]2C(=O)O[C@@H](c3ccccc3)[C@@H](c3ccccc3)N2[C@@H](c2ccc(O)cc2)[C@]12C(=O)N(C(=O)OCCOC)c1ccc(C#CC3=CCCCC3)cc12 | 0.514 (inactive) | 0.834 | -0.919 | -0.216 (inactive) | -0.411 (inactive) | -0.376 (inactive)
3 | COCC(=C=CC[C@@H](O)c1ccccc1OCCO)CCO | 0.291 (inactive) | 0.0706 | -0.721 | -2.37 (inactive) | -0.595 (inactive) | -0.534 (inactive)
4 | O=C1C[C@]2(c3ccc([N+](=O)[O-])cc3)C(=O)N(CCN3CCOCC3)c3cc(CO)ccc3[C@H]2N1CC12CC3CC(CC(C3)C1)C2 | 0.288 (inactive) | -0.307 | -0.226 | -2.32 (inactive) | 0.416 (inactive) | 0.394 (inactive)
5 | CN(C)c1ccc(C(O)C2C=CC3C(=O)N(c4ccccc4)C(=O)C3N2Nc2ccccc2F)cc1 (stereo unspecified) | 0.324 (inactive) | 0.265 | -0.0341 | -5.07 (inactive) | -0.0191 (inactive) | -0.817 (inactive)
6 | C=C(/C(=C/C[C@H](OC(C)=O)c1ccc(OCCO)cc1)c1cnc2ccccc2c1)C(C)C | -0.18 (inactive) | 0.605 | -2.99 | -4.31 (inactive) | -0.319 (inactive) | -0.38 (inactive)
